# Source: PubChem BioAssay (NCATS)
# Inconclusive results are not listed. Entries that show only a call come without a potency. Unmarked numbers belong to inactive results. Calls of active or inactive are those of the source. The call rests on the fitted dose curve; in most records, active means well fitted inhibition curve with a large enough effect; inconclusive means small, poorly fitted or top-dose-only effect; inactive means flat fitted curve, though single readings scatter.
# Assay: P-glycoprotein substrates identified in KB-8-5-11 adenocarcinoma cell line, qHTS therapeutic library screen (AID 1346987); further: nearly all actives have a fitted effect of over 65% in size
# Details: KB-8-5-11 (P-gp overexpressing) viability, CellTiter-Glo, 72 h; series mostly up to 44.5 µM
# How it was run: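 Steps: plate 500 KB-8-5-11 cells/well in DMEM + 10% FCS (colchicine removed); pin compounds in dose-response; incubate 72 h, 37 degree C, 5% CO2; add CellTiter-Glo, 5 min; read luminescence.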
# Potency means the concentration at half of the fitted maximal effect.
Structure (SMILES),Potency,"activity change, negative = cytotoxicity"
O=P(O)(O)C(Sc1ccc(Cl)cc1)P(=O)(O)O,inactive,
CC(=O)N[C@H]1[C@H](O[C@H]2CC[C@@]3(C)C(CC[C@]4(C)C3CC=C3C5CC(C)(C)CC[C@]5(C(=O)O)C(O)C[C@]34C)C2(C)C)O[C@H](CO[C@@H]2O[C@H](C)[C@H](O)[C@H](O)[C@H]2O[C@@H]2OC[C@@H](O)[C@H](O)[C@H]2O)[C@@H](O)[C@@H]1O (stereo not given in full),,-2.51% [at 9.29 µM]
COc1ccc(CCO[C@@H]2O[C@H](CO[C@H]3OC[C@](O)(CO)[C@H]3O)[C@@H](OC(=O)/C=C/c3ccc(O)c(O)c3)[C@H](O[C@@H]3O[C@@H](C)[C@H](O)[C@@H](O)[C@H]3O)[C@H]2O)cc1OC,inactive,
Nc1ncnc(Nc2ccc(Cl)cc2)n1,inactive,
Cc1cccc(C#Cc2cc(F)cc(C#N)c2)n1,inactive,
C/C=C(/C)C(=O)OC1C=C2C3C(C)C(C)C(OC(=O)C(C)C(C)O)CC3(C)CCC2(C)C2(C)CC(OC(C)=O)C3C(C)(C)C(O)C(=O)CC3(C)C12 (stereo not given),inactive,
c1ccc2c(CCC3CCNCC3)c[nH]c2c1,inactive,
C=CC1(C)CC(O)C(C(=C)C(=O)OC)C(O)C1C(=C)CO (stereo not given),inactive,
O=C(Nc1ccc2[nH]nc(-c3ccncc3)c2c1)[C@@H]1CCN(CC(=O)N2CCN(c3ccc(-c4ncccn4)cc3)CC2)C1,inactive,
O=C(NCC1CCN(Cc2cccc(Cl)c2)CC1)[C@@H]1CCCN(c2ncnc3c2nc2n3CCCC2)C1,inactive,
CCC[C@@]1(CCc2ccccc2)CC(O)=C([C@H](CC)c2cccc(NS(=O)(=O)c3ccc(C(F)(F)F)cn3)c2)C(=O)O1,inactive,
C=C1C(=O)OC2/C=C(\C)CC/C=C(\C)CC(OC(C)=O)C12 (stereo not given),inactive,
C=C1CC[C@@H]2[C@](C)(CO)[C@H](O)CC[C@@]2(C)[C@@H]1CC(=O)C1=CCOC1=O,inactive,
C/C=C(\C)C(=O)O[C@H]1C[C@](C)(O)[C@H]2CC=C(C)[C@H]2[C@@H]2OC(=O)[C@H](C)[C@H]21,inactive,
O=C(NC1CCN(CCCCC2(C(=O)NCC(F)(F)F)c3ccccc3-c3ccccc32)CC1)c1ccccc1-c1ccc(C(F)(F)F)cc1,20.6 µM (active),
CC1(C)CC[C@]2(C(=O)O)CC[C@]3(C)C(=CCC4[C@@]5(C)C[C@@H](O)[C@H](O)C(CO)(CO)C5CC[C@]43C)C2[C@@H]1O (stereo not given in full),7.96 µM (active),
C[C@H](CN(C)C)Oc1nc(Nc2cc3cccc(Cl)c3cn2)cnc1C#N,2.91 µM (active),
COc1c(C)cnc(Cn2cc(C#CCC(C)(C)O)c3c(Cl)nc(N)nc32)c1C,0.0326 µM (active),
COc1ccccc1OCCNCC(O)CCOc1cccc2[nH]c3ccccc3c12 (stereo not given),18.4 µM (active),
CN[C@@H]1CCc2[nH]c3ccc(C(N)=O)cc3c2C1,inactive,

Structure (SMILES),Potency,"activity change, negative = cytotoxicity"
CS/C=C/C(=O)O[C@@H]1CCC2=CC(=O)C(=C(C)C)C[C@]2(C)[C@H]1C,inactive,
Cc1cc(Nc2ccccc2C(=O)O)ccc1Cl,inactive,
O=C(NO)c1ccc(CC(=O)N(CCO)c2ccccc2)cc1,inactive,
CC(C)(O)C(=O)N1CCN(c2ccc(C(F)(F)F)c(C3=C(c4c[nH]c5ccccc45)C(=O)NC3=O)c2)CC1,inactive,
C1=Cc2ccccc2C(=C2CCN(CCCCc3nn[nH]n3)CC2)c2ccccc21,inactive,
CCCn1ncc(CN2CCCC(C(=O)c3cccc(OC(C)C)c3)C2)c1C (stereo not given),inactive,
C=CC(C)(O)CC/C=C(\C)C(=O)OC1C(O)C(CO)OC(OC(=O)C23CCC(C)(C)CC2C2=CCC4C5(C)CCC(OC6OC(COC7OCC(OC(C)=O)C(O)C7OC7OC(COC(C)=O)C(O)C(O)C7OC(C)=O)C(O)C(O)C6OC6OCC(O)C(O)C6O)C(C)(C)C5CCC4(C)C2(C)C(O)C3O)C1OC1OCC(OC2OCC(O)C(OC3OCC(O)C(O)C3O)C2O)C(O)C1O (stereo not given),,-2.64% [at 5.11 µM]
CCOC(=O)COc1ccc2c(=O)cc(-c3ccccc3)oc2c1,inactive,
Fc1ccc(-c2nc(-c3c(F)cccc3F)[nH]c2-c2ccncc2)cc1,inactive,
CC(=O)OC1C(OC(=O)c2ccccc2)C2C(C)(C)CCC(OC(C)=O)C2(C)C23CCC(C)(C2)C(=O)CC13 (stereo not given),inactive,
CCOC(=O)c1cnn(-c2ccccc2)c1NC(=O)c1cc2nc(-c3ccco3)cc(C(F)(F)Cl)n2n1,inactive,
COc1c2c(c(C)c3c1C(=O)OC3)O[C@@]1(C)C[C@@H](OC(C)=O)[C@]34O[C@](OC)(CC[C@]3(C)[C@H]1C2)OC4(C)C,inactive,
COC(=O)c1ccnc(-c2cc(C(=O)Nc3ccc(C4(N)CC4)cc3)ccn2)c1,inactive,
COc1ccc(Cl)c(Nc2ncnc3cc(OCC4CCN(C)CC4)c(OC)cc23)c1,inactive,
CCCCCCCCCCCCCCCC(=O)OC[C@H](O)[C@H]1OC(=O)C(O)=C1O,inactive,
CN(C)N(C)C(=O)[C@@]1(Cc2ccccc2)CCCN(C(=O)[C@@H](Cc2c[nH]c3ccccc23)NC(=O)C(C)(C)N)C1,inactive,
C/C=C(\C)C(=O)OC1C[C@@]2(COC(C)=O)O[C@H]2/C=C\[C@@]2(C)O[C@@H]2[C@H]2OC(=O)C(COC(C)=O)=C12 (stereo not given in full),inactive,
C=C[C@]1(C)C[C@@H](OC(=O)CO)[C@]2(C)[C@H](C)CC[C@]3(CCC(=O)[C@H]32)[C@@H](C)[C@@H]1O,inactive,
C/C=C\NC(=O)C1NC(=O)C(CC(N)=O)NC(=O)C(NC(=O)C(=O)C(C)CC)Cc2ccc(O)c(c2)-c2cccc3c2NC(=O)C3(O)C1O (stereo not given),inactive,
COc1ccc2[nH]c(=O)c3c(c2c1)OC(C)(C)C=C3,inactive,
